Experimental data published in the supplement of paper PMC8728848.
Many of the other results were omitted from the sample, so the strongest signals are more common in it than they were.

Tests used:
Assay in all cases: glycan array binding signal (z-score within array); higher = stronger binding
Settings in all cases: glycan notation: IUPAC condensed, linker removed
[1] = target: Fuc(a1-2)Gal(b1-3)GalNAc(b1-4)[Neu5Ac(a2-3)]Gal(b1-4)Glc
Outline: (§1)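 From the Consortium for Functional Glycomics database, 3228 arrays were curated, keeping only those whose protein sequence was available. Binding is given as a within-array Z-score averaged across arrays sharing a protein sequence and across linkers. Negative Z-scores can be read as non-binding.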

[2] = target: Fuc(a1-2)Gal(b1-3)GlcNAc6S
Outline: as §1

[3] = target: Fuc(a1-2)[Gal(a1-3)]Gal(b1-3)GlcNAc
Outline: as §1

[4] = target: Fuc(a1-2)[Gal(a1-3)]Gal(b1-3)GlcNAc(b1-2)Man(a1-3)[Fuc(a1-2)[Gal(a1-3)]Gal(b1-3)GlcNAc(b1-2)Man(a1-6)]Man(b1-4)GlcNAc(b1-4)[Fuc(a1-6)]GlcNAc
Outline: as §1

[5] = target: Fuc(a1-2)[GalNAc(a1-3)]Gal(b1-3)GlcNAc(b1-6)GalNAc
Outline: as §1

[6] = target: Fuc(a1-2)[GalNAc(a1-3)]Gal(b1-4)Glc
Outline: as §1

[7] = target: Fuc(a1-3)[Gal(b1-4)]GlcNAc(b1-6)[Gal(b1-3)GlcNAc(b1-3)]Gal(b1-4)Glc
Outline: as §1

[8] = target: Fuc(a1-3)[Gal3S(b1-4)]Glc
Outline: as §1

[9] = target: Fuc(a1-4)GlcNAc
Outline: as §1

[10] = target: Gal(a1-3)Gal(b1-3)GlcNAc
Outline: as §1

[11] = target: Gal(a1-3)Gal(b1-3)[Fuc(a1-4)]GlcNAc(b1-2)Man(a1-3)[Gal(a1-3)Gal(b1-3)[Fuc(a1-4)]GlcNAc(b1-2)Man(a1-6)]Man(b1-4)GlcNAc(b1-4)GlcNAc
Outline: as §1

[12] = target: Gal(a1-3)Gal(b1-4)[Fuc(a1-3)]GlcNAc
Outline: as §1

[13] = target: Gal(a1-3)Gal(b1-4)[Fuc(a1-3)]GlcNAc(b1-2)Man(a1-3)[Gal(a1-3)Gal(b1-4)[Fuc(a1-3)]GlcNAc(b1-2)Man(a1-6)]Man(b1-4)GlcNAc(b1-4)GlcNAc
Outline: as §1

[14] = target: Gal(b1-3)[Fuc(a1-4)]GlcNAc(b1-2)Man(a1-3)[Gal(b1-3)[Fuc(a1-4)]GlcNAc(b1-2)Man(a1-6)]Man(b1-4)GlcNAc(b1-4)[Fuc(a1-6)]GlcNAc
Outline: as §1

[15] = target: Gal(b1-4)GlcNAc(b1-2)Man(a1-6)Man(b1-4)GlcNAc(b1-4)GlcNAc
Outline: as §1

[16] = target: Gal(b1-4)GlcNAc(b1-3)Gal(b1-4)GlcNAc
Outline: as §1

[17] = target: Gal(b1-4)GlcNAc(b1-3)Gal(b1-4)GlcNAc(b1-2)[Gal(b1-4)GlcNAc(b1-3)Gal(b1-4)GlcNAc(b1-6)]Man(a1-6)[Gal(b1-4)GlcNAc(b1-3)Gal(b1-4)GlcNAc(b1-2)Man(a1-3)]Man(b1-4)GlcNAc(b1-4)[Fuc(a1-6)]GlcNAc
Outline: as §1

[18] = target: Gal(b1-4)GlcNAc(b1-3)Gal(b1-4)GlcNAc(b1-3)Gal(b1-4)GlcNAc(b1-3)Gal(b1-4)GlcNAc(b1-3)Gal(b1-4)GlcNAc(b1-2)[Gal(b1-4)GlcNAc(b1-3)Gal(b1-4)GlcNAc(b1-3)Gal(b1-4)GlcNAc(b1-3)Gal(b1-4)GlcNAc(b1-3)Gal(b1-4)GlcNAc(b1-6)]Man(a1-6)[Gal(b1-4)GlcNAc(b1-3)Gal(b1-4)GlcNAc(b1-3)Gal(b1-4)GlcNAc(b1-3)Gal(b1-4)GlcNAc(b1-3)Gal(b1-4)GlcNAc(b1-2)Man(a1-3)]Man(b1-4)GlcNAc(b1-4)[Fuc(a1-6)]GlcNAc
Outline: as §1

[19] = target: Gal(b1-4)GlcNAc(b1-6)Gal(b1-4)GlcNAc
Outline: as §1

[20] = target: Gal3S(b1-4)[Fuc(a1-3)]Glc6S
Outline: as §1

[21] = target: GalNAc(a1-3)Gal
Outline: as §1

[22] = target: GalNAc(a1-3)GalNAc(b1-3)Gal(a1-4)Gal(b1-4)GlcNAc
Outline: as §1

[23] = target: GalNAc(b1-4)GlcNAc(b1-2)Man
Outline: as §1

[24] = target: GalNAc(b1-4)GlcNAc(b1-2)Man(a1-3)[GalNAc(b1-4)GlcNAc(b1-2)Man(a1-6)]Man(b1-4)GlcNAc(b1-4)GlcNAc
Outline: as §1

[25] = target: Glc(a1-4)Glc(a1-4)Glc(a1-4)Glc
Outline: as §1

[26] = target: GlcNAc(a1-4)Gal(b1-4)GlcNAc
Outline: as §1

[27] = target: GlcNAc(a1-4)Gal(b1-4)GlcNAc(b1-3)Gal(b1-4)[Fuc(a1-3)]GlcNAc(b1-3)Gal(b1-4)[Fuc(a1-3)]GlcNAc
Outline: as §1

[28] = target: GlcNAc(b1-2)Man(a1-3)[GlcNAc(b1-2)Man(a1-6)]Man(b1-4)GlcNAc(b1-4)GlcNAc
Outline: as §1

[29] = target: GlcNAc(b1-3)Gal(b1-4)GlcNAc(b1-2)Man(a1-3)[GlcNAc(b1-3)Gal(b1-4)GlcNAc(b1-2)Man(a1-6)]Man(b1-4)GlcNAc(b1-4)GlcNAc
Outline: as §1

[30] = target: GlcNAc(b1-3)Gal(b1-4)GlcNAc(b1-3)Gal(b1-4)GlcNAc(b1-2)Man(a1-3)[GlcNAc(b1-3)Gal(b1-4)GlcNAc(b1-3)Gal(b1-4)GlcNAc(b1-2)Man(a1-6)]Man(b1-4)GlcNAc(b1-4)GlcNAc
Outline: as §1

B1: LF82 (Escherichia coli) (protein)
chain: ADWGPCRTASGDPFIFVTSFTKNIQNPTDNVTGQTYPDFYQWALGDKYSGVCECPSPNPTEARPTLYKTESTLAAGHNSTYFKITNNLEVSTRVYIANVGNVQVPFINKSNSQPGRECDQPTFGWTTGSKGQLSLYIAKPFVGEQNIPQTIIVSVFGTKKENVYSSVPISQVLLSGKVTVTQGCELAAGTSLDIDFGEYQAHDFKGRTGQPPQNVQKIQKELTFNCTNISDGVHIYLSLEGTPNAAYPSAISLGNADVGAVIEDGKGNILKPNDSNSLLEMNPGSLYEYVKRKVTTTITAYPVSTTGKLPAAGDYSGVATMHVELDGGGGGGGGGGATTDLGAKGTLKFSLKISQGHHHHHH
Q: With B1 as the binder, how does the “glycan array binding signal (z-score)” value [1] read?
A: 3.03

Q: And the “glycan array binding signal (z-score)” value [2]?
A: 2.87

Q: And the “glycan array binding signal (z-score)” value [3]?
A: -0.338

Q: What about the “glycan array binding signal (z-score)” value [4] of the same binder?
A: 3.84

Q: And the “glycan array binding signal (z-score)” value [5]?
A: 1.19

Q: And the “glycan array binding signal (z-score)” value [6]?
A: -0.933

Q: And the “glycan array binding signal (z-score)” value [7]?
A: -1.03

Q: What about the “glycan array binding signal (z-score)” value [8] of the same binder?
A: 0.085

Q: And the “glycan array binding signal (z-score)” value [9]?
A: -0.348

Q: And the “glycan array binding signal (z-score)” value [10]?
A: -0.354

Q: What about the “glycan array binding signal (z-score)” value [11] of the same binder?
A: 0.456

Q: What about the “glycan array binding signal (z-score)” value [12] of the same binder?
A: -1.48

Q: What about the “glycan array binding signal (z-score)” value [13] of the same binder?
A: 1.79

Q: What about the “glycan array binding signal (z-score)” value [14] of the same binder?
A: 0.378

Q: And the “glycan array binding signal (z-score)” value [15]?
A: 4.95

Q: And the “glycan array binding signal (z-score)” value [16]?
A: -1.12

Q: And the “glycan array binding signal (z-score)” value [17]?
A: 2.68

Q: And the “glycan array binding signal (z-score)” value [18]?
A: 3.2

Q: And the “glycan array binding signal (z-score)” value [19]?
A: -0.202

Q: What about the “glycan array binding signal (z-score)” value [20] of the same binder?
A: -0.55

Q: And the “glycan array binding signal (z-score)” value [21]?
A: -0.316

Q: And the “glycan array binding signal (z-score)” value [22]?
A: -0.744

Q: And the “glycan array binding signal (z-score)” value [23]?
A: 0.518

Q: And the “glycan array binding signal (z-score)” value [24]?
A: -0.272

Q: What about the “glycan array binding signal (z-score)” value [25] of the same binder?
A: 1.21

Q: And the “glycan array binding signal (z-score)” value [26]?
A: 2.49

Q: What about the “glycan array binding signal (z-score)” value [27] of the same binder?
A: 3.63

Q: And the “glycan array binding signal (z-score)” value [28]?
A: -0.657

Q: What about the “glycan array binding signal (z-score)” value [29] of the same binder?
A: -0.713

Q: And the “glycan array binding signal (z-score)” value [30]?
A: 1.79
